# Data reported in ChEMBL document CHEMBL1156829.
# Over roughly 5,400 compounds, “IFI” has its median near 2; the highest 2% begin near 22. Only a selection was taken, and the highest values are over-represented in it overall.
# Assay: NOVARTIS: Inhibition Frequency Index (IFI) - the number of HTS assays where a compound showed > 50% inhibition/induction, expressed as a percentage of the number of assays in which the compound was tested.
# Format: functional
row,SMILES,IFI
1,CCCCCCCc1cc(O)c2c3c(c(=O)oc2c1)CCC(C)C3 (stereo not given),0%
2,Cc1ccc(O)c(C(=O)c2c[nH]c(-c3nc4ccccc4[nH]3)c2)c1,0%
3,CC[C@@]1(O)C[C@H](O[C@@H]2CC(N(C)C)[C@@H](O[C@@H]3C[C@@H](O)[C@@H](O[C@@H]4CCC(=O)[C@@H](C)O4)C(C)O3)[C@@H](C)O2)c2c(cc3c(c2O)C(=O)c2c(O)ccc(O)c2C3=O)[C@H]1C(=O)OC (stereo not given in full),21.4%
4,CC1CC2CCC(O2)C(C)C(=O)O[C@H](C)CC2CCC(O2)C(C)C(=O)OC(C)CC2CCC(O2)C(C)C(=O)O[C@H](C)CC2CCC(O2)C(C)C(=O)O1 (stereo not given in full),19.2%
5,CN1CCc2cc3c(c4c2C1Cc1ccccc1-4)OCO3 (stereo not given),6.17%
6,C=CC(C)(CCC=C(C)C)c1ccc2c3c(c[nH]c13)CC(CO)NC(=O)C(C(C)C)N2C (stereo not given),11.3%
7,O=C1CN=C(c2ccccc2Cl)c2cc(Cl)ccc2N1Cc1cccc([N+](=O)[O-])c1,1.92%
8,OC1(c2ccc(Cl)c(C(F)(F)F)c2)CCN(CCOC2c3ccccc3CSc3ccc(Cl)cc32)CC1 (stereo not given),2.38%
9,C=C[C@H]1CN2CC[C@H]1C[C@H]2[C@H](OC(=O)CC)c1ccnc2ccccc12,1.87%
10,CCN1C(=Cc2sc3ccccc3[n+]2CC)[Se]c2ccccc21,22.6%
11,Cn1ccnc1C(=O)NNc1ncc(C(F)(F)F)cc1Cl,13.3%
12,COc1ccc2c(c1)CC1c3c(cc4c(c3-2)OCO4)CCN1C (stereo not given),25%
13,CCOC(=O)c1c(S(=O)(=O)Nc2ccc(C(C)(C)C)cc2)c(-c2ccccc2)n(-c2ccccc2)c1C,3.09%
14,CCOc1ccc2nccc([C@@H](O)[C@@H]3C[C@@H]4CCN3C[C@@H]4CC)c2c1,3.82%
15,COc1cc2c3cc1Oc1c(OC)c(OC)cc4c1C(Cc1ccc(O)c(c1)Oc1ccc(cc1)CC3N(C)CC2)N(C)CC4 (stereo not given),7.14%
16,O=C1Cc2ccccc2C(=C2CCNCC2)c2ccsc21,0%
17,C/C=C1/C[C@H]2[C@@H](OC)Nc3cc(O)c(OC)cc3C(=O)N2C1,28.6%
18,O=C(NNc1cccc(F)n1)C(F)(F)F,1.25%

row,SMILES,IFI
1,C[C@@H]1C[C@H]2CC[C@H](O2)[C@H](C)C(=O)O[C@@H](C)C[C@@H]2CC[C@@H](O2)[C@@H](C)C(=O)O[C@H](C)C[C@H]2CC[C@@H](O2)[C@H](C)C(=O)O[C@@H](C)C[C@@H]2CC[C@@H](O2)[C@@H](C)C(=O)O1,12.5%
2,CCC(=O)OC(C(C)C(=O)O)C(C)C1OC2(CCC(C)(C3CCC(C)(C4OC(C5OC(O)(CO)C(C)CC5C)CC4C)O3)O2)CC(O)C1C (stereo not given),8.62%
3,C[n+]1c2n(c3ccccc31)N=C(c1ccccc1)C[Se]2,3.7%
4,CC1=CC(=O)OC[C@]23C[C@H](O)C(C)=C[C@H]2O[C@@H]2C[C@@H](OC(=O)C=CC=CC(=O)OCC1)[C@@]3(C)[C@]21CO1,22.6%
5,C=C1[C@@H](C)[C@H]2[C@H](Cc3ccccc3)NC(=O)[C@]23C(OC(C)=O)C=C[C@@](C)(O)C(=O)[C@@H](C)CC=C[C@H]3[C@@H]1O (stereo not given in full),6.9%
6,Cc1onc(O)c1CC(N)C(=O)O (stereo not given),0%
7,CC1=C[C@H]2O[C@@H]3C[C@H]4OC(=O)C=CC=C[C@H]([C@@H](C)O)OCC[C@@H](C)[C@H](O)C(=O)OC[C@@]2(CC1)[C@]4(C)[C@@]31CO1,24.5%
8,CCOC(=O)c1ccc2nc(C)cc(Nc3ccc(N4CCCCC4)cc3)c2c1,1.12%
9,CC=C[C@H]1O[C@@](O)([C@@H](C)C(O)C(C)[C@H]2OC(=O)C(OC)=CC(C)=C[C@@H](C)[C@@H](O)[C@@H](C)[C@@H](O)C(C)CC(C)=CC=C[C@@H]2OC)C[C@@H](O[C@H]2C[C@@H](O)[C@H](OC(N)=O)[C@@H](C)O2)[C@@H]1C (stereo not given in full),15.5%
10,C=C[C@H]1CN2CC[C@H]1C[C@H]2[C@H](OC(=O)CCCC)c1ccnc2ccccc12,4.59%
11,CC1=CC(=O)OC[C@]23CCC(C)=C[C@H]2O[C@@H]2C[C@@H](OC(=O)C=CC=CC(=O)OCC1)[C@@]3(C)[C@]21CO1,22.6%
12,C=CC1CN2CCC1CC2[C@@H](OC(=O)c1ccc(C(C)(C)C)cc1)c1ccnc2ccc(OC)cc12 (stereo not given in full),0%
13,CCCN[P+](CC(C)C)(NCCC)NCCC,10.9%
14,CCCCCc1cc(O)c2c3c(c(=O)oc2c1)CN(C)CC3,2.29%
15,CC[C@H]1CN2CC[C@H]1C[C@H]2[C@H](O)c1ccnc2ccccc12,5.17%
16,CCC1CC2CCC(O2)C(C)C(=O)OC(C)CC2CCC(O2)C(C)C(=O)OC(CC)CC2CCC(O2)C(C)C(=O)OC(C)CC2CCC(O2)C(C)C(=O)O1 (stereo not given),24.1%
17,CS/C(Cl)=C(/NC(C)=O)[P+](c1ccccc1)(c1ccccc1)c1ccccc1,5.34%
